Screen size: about 220,000 compounds; about 2,600 (1.2%) were called active. This is one part of a sample in which actives are shown more often than they occur. Values without a mark were called inactive.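 How the source made its calls: active means activation above the mean of all tested compounds plus 3 SD, set per screening run (cut at about 8.8% in these data); inactive means the rest.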
target: Wee1-like protein kinase (Homo sapiens) (UniProt P30291); assay: Wee1 degradation inhibitors, primary screen, cell-based, HeLa, Wee1K328M-luciferase, luminescence (AID 1321); conditions: HeLa Luc-Wee1K328M stability, at 5 µM, active compounds read high, 100% = proteasome inhibitor MG132 effect;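 further: cells exposed to compound for 20 h before luminescence read; 0% = DMSO alone and 100% = MG132 at 30 µM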

Row | SMILES | reporter increase
1 | COc1ccc(CCn2c(NN=C3CCCC3)nc3c2c(=O)[nH]c(=O)n3C)cc1 | -2.59%
2 | CCc1ccc(S(=O)(=O)Nc2ccc(C)c(NS(C)(=O)=O)c2)cc1 | -2.18%
3 | Cc1cc(C)nc(SCc2cn3c(C)cc(C)nc3n2)n1 | 1.99%
4 | Nc1cccc(S(=O)(=O)Nc2ccc(SC(F)F)cc2)c1 | -0.8%
5 | CCN1CCN(CC(=O)Nc2sc3c(c2C#N)CCC3)CC1 | -0.82%
6 | O=C(O)C(c1ccccc1)C1(O)CCCCC1 (centres undefined) | 7.89%
7 | CC1CCN(Cc2nc(-c3ccc(Cl)cc3)no2)CC1 | 8.97% (active)
8 | O=C(CSc1nc2[nH]ncc2c(=O)n1-c1ccccc1)N1CCCc2ccccc21 | -1.42%
9 | COc1ccc(Cl)cc1NC(=O)CCN1CCOCC1 | -3.24%
10 | O=C(CCCl)Nc1ccc(S(=O)(=O)NCc2ccco2)cc1 | 4.12%
11 | COc1ccc(-n2c(=S)[nH]c3sc4c(c3c2=O)CCc2ccccc2-4)cc1 | 8.88% (active)
12 | O=C(COC(=O)c1ccc[nH]c1=O)Nc1ccc2c(c1)OC(F)(F)O2 | 7.03%
13 | Nc1ccc(C(=O)NCc2ccccc2)cc1 | 2.22%
14 | Cc1csc(/N=C/N(C)C)c1C#N | -2.57%
15 | CCCC(=O)Nc1ccc2c(c1)nc(CCNC(=O)c1ccco1)n2C | 1.75%
16 | CCN(CC)CCn1c(N)c(S(=O)(=O)c2ccccc2)c2nc3ccccc3nc21 | 12.4% (active)
17 | CCC(=O)Nc1ccc(C(=O)Nc2cccc(OC)c2)cc1 | 0.16%
18 | CC(C)S(=O)(=O)c1csc(NC(=O)Nc2ccc(Cl)cc2)c1Cl | 14.2% (active)
19 | Cc1ccc(NC(=S)Nc2ncccc2C)c(C)c1 | 11.8% (active)
20 | Cc1cc(C)c2c(n1)nn1c(N3CCOCC3)cc(C)nc21 | -0.28%
21 | COc1ccc(NC(=O)/C(Cl)=C(/Cl)S(=O)Cc2ccc(C)cc2)cn1 (centres undefined) | 11% (active)
22 | Cc1cc(=O)[nH]c(N/N=C/c2ccc3c(c2)OCCO3)n1 | 3.95%

Row | SMILES | reporter increase
23 | CCOC(=O)C1CCN(C(=O)Nc2ccc(C)c(Cl)c2)CC1 | 3.42%
24 | COc1ccc(-n2ncc3c(N4CCc5ccccc54)ncnc32)cc1 | 8.86% (active)
25 | O=c1[nH]c(SCc2cccc(F)c2)nc2ccccc12 | -1.83%
26 | Brc1ccc(-c2n(-c3ccccn3)c3ccccc3[n+]2-c2ccccn2)cc1 | 3.34%
27 | O=S(=O)(Nc1ccc(Cl)cn1)c1cnc(Cl)c(Br)c1 | -0.3%
28 | O=C1NC(=Nc2ccc(Cl)cc2)SC1Cc1cccc(Cl)c1Cl (centres undefined) | -1.02%
29 | Cn1c(=O)c2c(nc(NCc3ccccc3)n2CC(N)=O)n(C)c1=O | -2.48%
30 | COc1ccc(N2CCN(C(c3cc4ccc(C)cc4[nH]c3=O)c3nnnn3C3CCCC3)CC2)cc1 (centres undefined) | 0.68%
31 | Cc1cccc(N(C(=O)Cc2cccs2)C(C(=O)NC2CCCC2)c2ccsc2)c1 (centres undefined) | -1.49%
32 | O=C(NCc1cccs1)C1CCN(S(=O)(=O)c2ccc(Cl)cc2)CC1 | 0.23%
33 | Cc1ccc(S(=O)(=O)c2c(N)n(C)c3nc4ccccc4nc23)cc1 | -2.43%
34 | CN(C)N=Nc1ccc2nc[nH]c2c1 | 2.5%
35 | CCN(CC(=O)Nc1cccc(S(N)(=O)=O)c1)Cc1nc2ccccc2c(=O)[nH]1 | -3.31%
36 | NS(=O)(=O)c1ccc(NC(=O)COC(=O)c2ccc(Cl)nc2)cc1 | -1.21%
37 | NS(=O)(=O)c1ccc(NC(=O)COC(=O)c2cc3ccccc3oc2=O)cc1 | -2.85%
38 | O=C(NCC1CCCO1)c1ccccc1-c1nc(-c2ccccc2Cl)no1 (centres undefined) | -0.52%
39 | Cc1ccc(NC(=S)N2CCCC(c3ccccc3)=N2)cc1 | -4.54%
40 | Nc1nc(O)c(CC(=O)O)s1 | -1.29%
41 | N#CCC(=O)N/N=C/c1ccc(SCC(=O)Nc2ccccc2)o1 | -0.66%
42 | CC(Sc1nnnn1C1CCCCC1)C(=O)O (centres undefined) | -1.64%
43 | O=C(Nc1ccc2c(c1)OCCO2)c1ccoc1 | 2.96%
44 | CCN(CC)c1ccc(NC(=O)c2ccc(Cl)nc2)cc1 | 10.4% (active)

Row | SMILES | reporter increase
45 | O=S(=O)(Nc1ncccn1)c1ccc(NS(=O)(=O)c2cccc(Cl)c2Cl)cc1 | 9.1% (active)
46 | O=C(CNCCC1=CCCCC1)Nc1ccccc1N1CCCCCC1 | -2.9%
47 | C/C(O)=C\c1nc(=O)c2c(C)cc(C)nc2n1-c1ccccc1 | -1.67%
48 | COc1ccc(CCN2C(=O)N(c3ccc(OC)cc3)C(=O)C2CC(=O)Nc2ccc(OC)cc2)cc1 (centres undefined) | -1.78%
49 | Cc1ccc(NC(=O)OCCNC(=O)c2ccncc2)cc1 | 14.4% (active)
50 | COc1cccc(N(CC(=O)Nc2cccc(F)c2)S(C)(=O)=O)c1 | 8.9% (active)
51 | CC1(C)CC(N2CCN(C(c3ccccc3)c3ccccc3)CC2)=CC(=[N+]2CCCCC2)C1 | -0.62%
52 | COc1ccc(/C=N/NC(=O)CNC(=O)c2ccc(S(=O)(=O)N3CCCC3)cc2)c(OC)c1 | 0.74%
53 | CCc1ccccc1NC(=O)CSc1nnc(CCNC(=O)OC(C)(C)C)o1 | 5.87%
54 | O=C(N/N=C\c1cc(Br)c(Br)o1)C1COc2ccccc2O1 (centres undefined) | 3.79%
55 | CCC(C)NC(=O)C1c2ccccc2Oc2ccccc21 (centres undefined) | 2.05%
56 | Cc1ccc(CN(C)CC(=O)Nc2cccc([N+](=O)[O-])c2)o1 | 8.93% (active)
57 | COc1ccc(-c2nnco2)cc1OC | -2.71%
58 | CC(C)OC(=O)c1sc2nc3c(cc2c1N)C(=O)CCC3 | 11.6% (active)
59 | CCOP(=O)(OCC)C(Nc1ccc([N+](=O)[O-])cc1)c1ccc(Cl)cc1 (centres undefined) | 0.66%
60 | O=C(NCc1ccccn1)Nc1ccc(F)cc1 | 3.54%
61 | S=c1[nH]nc(-c2cccs2)n1/N=C/c1cn(-c2ccccc2)nc1-c1ccc(Cl)cc1 | -0.32%
62 | CSc1nc2ccc(NC(=O)c3c(F)cccc3F)cc2s1 | 4.29%
63 | Nc1c(-c2ccc(F)cc2)cnc2ncnn12 | -2.59%
64 | COc1ccc(Cl)cc1CSc1ncn[nH]1 | -0.89%

From PubChem BioAssay AID1321 (The Scripps Research Institute Molecular Screening Center, 2008)
